This excerpt belongs to a sample that is enriched for hits.
RMI-FANCM inh: blocks RMI1/RMI2 complex binding to FANCM MM2 peptide | Fluorescence polarization, RMI core complex with F-MM2 peptide; active compounds read low | FP signal (polarization) at 33 µM | hit rate 0.58% among 70,000; in the data active = FP signal below about 40
Active calls of the source: *; ! = not active in a repeat.

SMILES	RMI-FANCM inh
N#C/C(=C\c1c(Cl)cccc1Cl)S(=O)(=O)c1ccc(Cl)cc1	58
CCOc1ccc(-c2noc(CSc3nc4ccsc4c(=O)n3-c3cccc(OC)c3)n2)cc1	104
N#Cc1ccsc1NC(=O)c1ccccc1I	75
Cc1ccccc1-c1noc(CN2N=NC3C(=O)N(c4ccc(F)c(Cl)c4)C(=O)C32)n1 (centres undefined)	61
CCOC(=O)C(C=Nc1nc(-c2ccccc2)c(-c2ccccc2)s1)C(=O)OCC	62
O=C(Cn1c(=O)n(CCCCC(=O)NC2CCCC2)c(=O)c2ccccc21)Nc1ccc(Cl)cc1	85
O=C(CSc1nc2c([nH]c3ccccc32)c(=O)n1-c1ccc([N+](=O)[O-])cc1)N1CCc2ccccc21	65
CCCCCOc1ccc(C(=O)NN)cc1	55
Cc1ccc2oc(C(=O)NCCn3c(C)cc4ccccc43)cc2n1	26*
CCOC(=O)CN1C(c2ccccc2F)Nc2ccc(Br)cc2C1c1ccccc1 (centres undefined)	27*
O=c1c2scc(-c3ccccc3)c2ncn1Cc1cc(=O)n2ccccc2n1	-6*
O=C(Nc1cccc(F)c1)c1csc(Nc2ccccc2)n1	63
Cc1csc(NC(=O)CC2CCCCN2S(=O)(=O)c2ccccc2)n1 (centres undefined)	66
CC1(C)C2CC[C@]3(C)C(C(=O)C=C4[C@H]5C[C@@](C)(C(=O)O)CC[C@]5(C)CC[C@]43C)[C@@]2(C)CC[C@@H]1O (some centres undefined)	53
COc1ccc(Cl)cc1S(=O)(=O)N1CCN(c2ccc(-c3ccncc3)nn2)CC1	27*
Cc1[nH]c2ccccc2c1C(c1ccc(OC(F)F)cc1)c1c(C)[nH]c2ccccc12	36
O=C(O)C1=CC(=C(c2ccc(O)c(C(=O)O)c2)c2ccc(O)c(C(=O)O)c2)C=CC1=O	-9*
CCOc1ccc(-c2csc(NC(=O)C3CCCCC3)n2)cc1	71
CC(/C=C1\SC(=S)N(CC(=O)N2c3ccccc3Sc3ccccc32)C1=O)=C\c1ccccc1	61
CN(C)c1ccc(CCNC(=O)C23CC4CC(CC(C4)C2)C3)cc1	71
COc1cc(OC)cc(C(=O)NCC(c2ccsc2)N2CCCC2)c1 (centres undefined)	9*
CC(=O)ON1C(=O)c2cccc3cccc(c23)C1=O	52
CCc1c(C)c(C#N)c2nc3ccccc3n2c1N	66
CCc1nn(C)c2c(=O)c(=O)c2n(C)[nH]1	32*
O=C(NCCc1ccc(N2CCCC2)cc1)c1ccccc1Cl	70
SMILES	RMI-FANCM inh
CCOCCCN1C(=O)/C(=C/c2cn(-c3ccccc3)nc2-c2nc3ccccc3s2)SC1=S	83
O=C(CN1CCN(Cc2nc(-c3ccco3)cs2)CC1)N1CCOCC1	42
CC1(C)CC(=O)C2=C(C1)Nc1[nH]c(=S)[nH]c(=O)c1C2c1ccc2c(c1)OCO2 (centres undefined)	52
CC(=O)C(Sc1nc(-c2cccc(C)c2)nc2c1c(=O)n(C)c(=O)n2C)C(C)=O	71
O=S(=O)(Nc1cc(Sc2cccc3cccnc23)c(O)c2ccccc12)c1ccc(Cl)cc1	58
O=S1(=O)N=C(SCc2cccnc2)Nc2ccccc21	56
O=C(Cc1csc(Nc2ccc(OC(F)(F)F)cc2)n1)NCc1ccccn1	-3*
COc1ccccc1NC(=O)NCCc1ccc2c(c1)CCCN2C	62
CCc1ccc2c(c1)C(C)(C)C1(/C=C/c3ccco3)NC(=O)CCN21 (centres undefined)	99
CN(/N=C\c1cc(Cl)cc(Cl)c1O)c1ccc([N+](=O)[O-])cn1	44
O=C(NNC(=O)c1ccc(-c2cccc(Cl)c2)o1)c1ccccc1	76
Cc1ccc2oc3nc(N)c(C#N)cc3c(=O)c2c1	5*
CCOC(=O)N1CCN(C(=O)CCc2csc(NC(=O)c3ccc[nH]c3=O)n2)CC1	63
COc1ccc(N2CCN(C(=O)C34CCC(C)(C(=O)C3)C4(C)C)CC2)cc1 (centres undefined)	63
Cc1c(O)ccc2c(CN3CCCCC3)cc(=O)oc12	18*
CC(=O)Nc1ccc(OCCCNC(=O)c2c(-c3ccccc3)noc2C)cc1	63
O=S(=O)(N=Cc1cc(Br)ccc1O)c1ccccc1	21*
O=C(CC1CCCCN1S(=O)(=O)c1cccs1)Nc1cccc(C(F)(F)F)c1 (centres undefined)	72
O=S(=O)(NCCn1ncc2c(N3CCCC3)ncnc21)c1ccc(Cl)s1	61
CC(=O)Nc1ccc(C(=O)NCCNC(=O)c2ccccc2)cc1	67
Cc1[nH]c2ccccc2c1C(c1ccc(C(C)C)cc1)c1c(C)[nH]c2ccccc12	29*
CSc1ccccc1NC(=O)CC1CCCCN1S(=O)(=O)c1ccc(F)cc1 (centres undefined)	69
Cc1ccc(S(=O)(=O)N=Cc2cccc([N+](=O)[O-])c2)cc1	61
CC(=O)N1CCCc2cc(NC(=O)c3cccc4ccccc34)ccc21	53
Cc1ccc(Cc2cnc(NC(=O)/C(C#N)=C\c3ccc(-c4ccccc4[N+](=O)[O-])o3)s2)cc1	71
SMILES	RMI-FANCM inh
O=C(c1ccccc1)N1CCCc2ccc(NS(=O)(=O)c3cccc(F)c3)cc21	58
COc1cc(/C=N\NC(=O)c2n[nH]c3c2CCC3)cc(OC)c1OC	58
CC(C)c1nc(SCC(N)=O)c2c(=O)n(C)c(=O)n(C)c2n1	72
COc1cn(CC(=O)Nc2ccc(Br)cc2)c(CN2CCC(C)CC2)cc1=O	57
NC(=O)N1c2ccccc2CC(=O)c2ccccc21	-8*!
Fc1ccccc1Cn1nnc2ccccc21	54
Cc1ccc(-c2ccc(N3CCN(S(=O)(=O)c4ccccc4Cl)CC3)nn2)c(C)c1	80
CCCS(=O)(=O)N1CCc2ccc(NC(=O)CCc3ccccc3)cc2C1	72
CSc1ccccc1NC(=O)c1cc2nc(C)ccc2o1	58
